SMILES strings stand for the structures. Potency and affinity values are given separately. Active and inactive are the calls of the source.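 The calls were made as follows: active = a fitted half-maximal concentration no higher than twice the top valid tested dose, with signal falling as cells die; inconclusive = flat curve between -70% and -30%, or poor fit; inactive = the rest, including signal rising instead of falling.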

Drawing on PubChem BioAssay, this text covers outcome for 39 compounds.

This experiment can be described thus: HeLa cell cytotoxicity, dose response, cytotoxicity control, ATP luminescence, cherry-pick samples (AID 687004). The following applies: HeLa viability, ATP luminescence (CellTiter-Glo), 48 h; series mostly up to 26 µM.
Regarding `CN1c2ccc(Br)cc2[C@@H]2[C@@H](CCN2C(=O)Cc2cccnc2)[C@@H]1CO`, the call was inactive.

With `COC(=O)C1=C(C)N(Cc2ccccc2)C(=O)N[C@H]1c1cccc(F)c1`, the result was inactive. The same measure for `Cc1cc(OCC(=O)N(C)Cc2ccccc2)cc(C)c1Cl`: “inactive”. In the case of `O=C(CSc1ncnc2c1cnn2-c1ccc(F)cc1)NCc1ccc2c(c1)OCO2` it was “inactive”.

Regarding `CN(C)CCCn1c(=O)n(C2CCCCC2)c(=O)c2c3c(sc21)CCCCC3`, the call was inactive. For the compound `O=C(NC(=S)Nc1ccccc1N1CCOCC1)c1ccc([N+](=O)[O-])cc1`, the compound was called inactive. For the compound `C[C@H](NC(=O)C[C@@H]1C=C[C@H](NC(=O)CN2CCOCC2)[C@H](CO)O1)c1ccccc1`, the outcome was inactive. Turning to `Cc1ccc(NC(=O)C2CCC(=O)N2)cc1C` (centres undefined), the result was inactive. As to `CCNC(=O)CN(c1ccc(C)cc1)S(=O)(=O)c1ccc(SC)cc1`, the compound was called inactive. Take `CC(C)NC(=O)Nc1ccc2c(c1)C(=O)N([C@H](C)CO)C[C@H](C)[C@H](CN(C)Cc1ccncc1)OCCCC[C@H](C)O2`: the compound was classed as inactive. The same measure for `O=C(NC(=S)Nc1ccccc1[N+](=O)[O-])c1ccccc1`: “inactive”; for `CCC(=O)N1CCC1(C)C(=O)Nc1ccc(C)c(C)c1` (centres undefined): “inactive”.

With `CC(NC(=O)COc1ccccc1-c1ccccc1)c1ccccc1` (centres undefined), the compound was classed as inactive. The same measure for `Cc1cc(C)cc(OCC(=O)NC(C)c2ccccc2)c1` (centres undefined): “inactive”; for `CCN(CC)C(=O)CSc1ncnc2c1cnn2-c1ccccc1`: “inactive”.

On to `CC(=O)c1ccc(N2CCN(C(=O)Cc3cccs3)CC2)cc1`, for which the compound was classed as inactive. Consider `Cc1ccc(S(=O)(=O)N[C@H]2CC[C@H](CC(=O)NCc3ccccc3F)O[C@H]2CO)cc1`, for which the compound was classed as inactive. In the case of `CC(C)C(=O)N1CCC1(C)C(=O)Nc1ccccc1C(C)(C)C` (centres undefined) it was “inactive”; in that of `CO[C@@H]1CN(C)C(=O)c2ccc(NS(=O)(=O)c3ccc(Oc4ccccc4)cc3)cc2OC[C@H](C)NC[C@H]1C`, “inactive”. Regarding `CNC[C@@H]1Oc2ccc(NS(=O)(=O)c3ccc(Cl)cc3)cc2C(=O)N([C@H](C)CO)C[C@H]1C`, the result was inactive. In the case of `COCC#Cc1ccc2c(c1)O[C@H](CN(C)S(=O)(=O)c1ccc(OC)cc1)[C@H](C)CN([C@H](C)CO)S2(=O)=O`, the call was inactive. Consider `Cc1cc(C)c(NC(=O)CNC(=O)CNC(=O)C2CCCCC2)c(C)c1`, for which the outcome was inactive. With `CC(C)NC(=O)Nc1ccc2c(c1)C(=O)N([C@@H](C)CO)C[C@@H](C)[C@@H](CN(C)C(=O)NC1CCCCC1)OCCCC[C@H](C)O2`, the call was inactive. In the case of `Cc1ccc(OCC(=O)NC(C)c2ccccc2)cc1C` (centres undefined), the compound was called inactive. Consider `CCOc1ccc(C(=O)NC(=S)Nc2ccccc2N2CCCCC2)cc1[N+](=O)[O-]`, for which the result was inactive.

On to `Cc1cccc(NC(=O)CN(C)C(=O)C2CCCC2)c1C`, for which the compound was classed as inactive. For `Cc1noc(C)c1NC(=O)N(C)C[C@H]1OCCCC[C@@H](C)Oc2ccc(NC(=O)NC(C)C)cc2C(=O)N([C@H](C)CO)C[C@H]1C`, the outcome was inactive.

Turning to `O=C(CN(c1ccc(F)cc1)S(=O)(=O)c1ccccc1)NC1CC2CCC1C2` (centres undefined), the compound was called inactive. As to `CCC(=O)Nc1ccc2c(c1)OC[C@H](C)N(C(=O)c1ccc(F)cc1)C[C@@H](C)[C@@H](OC)CN(C)C2=O`, the compound was classed as inactive.

`N#C[C@H]1[C@@H](c2ccccc2)[C@@H](CO)N1C(=O)Cc1ccccc1`: the outcome was inactive.

As for `C[C@H]1CN([C@@H](C)CO)C(=O)CCCn2cc(nn2)CO[C@@H]1CN(C)Cc1ccc(C(F)(F)F)cc1`, the compound was classed as inactive. As for `COCCNC(=O)C[C@H]1C=C[C@H](NS(=O)(=O)c2ccc(C)cc2)[C@@H](CO)O1`, the compound was classed as inactive. For `O=C(c1c(Cl)cccc1Cl)N1CCN(c2ccccn2)CC1`, the outcome was inactive. On to `Cc1ccccc1N(CC(=O)NCCSC1CCCCC1)S(=O)(=O)c1ccccc1`, for which the outcome was inactive.

With `C/C=C/c1ccc([C@@H]2[C@@H](C#N)N(S(=O)(=O)c3cccc(F)c3)[C@@H]2CO)cc1`, the compound was classed as inactive.

As for `CCC(=O)N1[C@H](CO)[C@@H](c2ccc(-c3cccnc3)cc2)[C@@H]1CN(C)C(C)=O`, the call was inactive. Regarding `C[C@@H]1CN([C@@H](C)CO)C(=O)c2cc(-c3cncnc3)cnc2O[C@H]1CN(C)C(=O)CN1CCOCC1`, the result was inactive. In the case of `O=C(CCN1CCCCC1)NCC[C@@H]1CC[C@H](NC(=O)c2ccc(F)cc2)[C@@H](CO)O1`, the compound was called inactive.

`C[C@@H]1CN([C@@H](C)CO)C(=O)c2cc(NC(=O)C3CC3)ccc2O[C@H]1CN(C)Cc1ccc2c(c1)OCO2`: the call was inactive.
